# Results published in the supplement of paper PMC8728848.
# The sample as a whole holds a higher share of the strongest signals than the screen did.
# Assays:
# Test in all cases: glycan array binding signal (z-score within array); higher = stronger binding
# Conditions in all cases: glycan notation: IUPAC condensed, linker removed
# [1] = target: Gal(b1-4)GlcNAc(b1-3)[Fuc(a1-3)GlcNAc(b1-6)]Gal(b1-4)Glc
# In short: (§1)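 The binding signal is a Z-score computed within each array. Data were drawn from 3228 arrays in the Consortium for Functional Glycomics database, restricted to those with a known protein sequence. Scores were averaged over arrays of the same protein sequence at different concentrations or buffers, and over linkers, and negative values can be taken as non-binding.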
# Gal3S(b1-4)Glc6S = target: Gal3S(b1-4)Glc6S
# In short: as §1
# Gal3S6S(b1-4)GlcNAc6S = target: Gal3S6S(b1-4)GlcNAc6S
# In short: as §1
# Gal6S(b1-4)Glc6S = target: Gal6S(b1-4)Glc6S
# In short: as §1
# GalNAc3S(b1-4)GlcNAc3S = target: GalNAc3S(b1-4)GlcNAc3S
# In short: as §1
# [2] = target: GlcA3S(b1-3)Gal(b1-4)GlcNAc(b1-2)Man
# In short: as §1
# [3] = target: GlcNAc(b1-2)[GlcNAc(b1-6)]Man(a1-6)[GlcNAc(b1-2)Man(a1-3)]Man(b1-4)GlcNAc(b1-4)[Fuc(a1-6)]GlcNAc
# In short: as §1
# GlcNAc(b1-3)Gal = target: GlcNAc(b1-3)Gal
# In short: as §1
# GlcNAc(b1-6)GalNAc = target: GlcNAc(b1-6)GalNAc
# In short: as §1
# [4] = target: Kdn(a2-3)Gal(b1-4)[Fuc(a1-3)]GlcNAc
# In short: as §1
# Kdn(a2-6)Gal(b1-4)GlcNAc = target: Kdn(a2-6)Gal(b1-4)GlcNAc
# In short: as §1
# [5] = target: Man(a1-2)Man(a1-3)[Man(a1-6)]Man(a1-6)[Man(a1-2)Man(a1-3)]Man(b1-4)GlcNAc(b1-4)GlcNAc
# In short: as §1
# [6] = target: Neu5Ac(a2-3)Gal(b1-3)GlcNAc(b1-2)Man
# In short: as §1
# [7] = target: Neu5Ac(a2-3)Gal(b1-3)GlcNAc(b1-3)GalNAc
# In short: as §1
# [8] = target: Neu5Ac(a2-3)Gal(b1-3)GlcNAc6S
# In short: as §1
# [9] = target: Neu5Ac(a2-3)Gal(b1-3)[Fuc(a1-4)]GlcNAc
# In short: as §1
# [10] = target: Neu5Ac(a2-3)Gal(b1-3)[Neu5Ac(a2-6)]GlcNAc(b1-3)[Fuc(a1-3)[Gal(b1-4)]GlcNAc(b1-6)]Gal(b1-4)Glc
# In short: as §1
# [11] = target: Neu5Ac(a2-3)Gal(b1-4)GlcNAc(b1-2)[Neu5Ac(a2-3)Gal(b1-4)GlcNAc(b1-4)]Man(a1-3)[GlcNAc(b1-4)][Neu5Ac(a2-3)Gal(b1-4)GlcNAc(b1-2)[Neu5Ac(a2-3)Gal(b1-4)GlcNAc(b1-6)]Man(a1-6)]Man(b1-4)GlcNAc(b1-4)GlcNAc
# In short: as §1
# [12] = target: Neu5Ac(a2-3)Gal(b1-4)GlcNAc(b1-3)Gal(b1-4)GlcNAc(b1-3)[Neu5Ac(a2-3)Gal(b1-4)GlcNAc(b1-3)Gal(b1-4)GlcNAc(b1-6)]GalNAc
# In short: as §1
# [13] = target: Neu5Ac(a2-3)Gal(b1-4)[Fuc(a1-3)]GlcNAc(b1-6)[Gal(b1-3)]GalNAc
# In short: as §1
# [14] = target: Neu5Ac(a2-3)Gal6S(b1-4)[Fuc(a1-3)]GlcNAc
# In short: as §1
# [15] = target: Neu5Ac(a2-6)Gal(b1-4)GlcNAc(b1-2)Man(a1-3)[Neu5Ac(a2-6)Gal(b1-4)GlcNAc(b1-2)Man(a1-6)]Man(b1-4)GlcNAc(b1-4)GlcNAc
# In short: as §1
# [16] = target: Neu5Ac(a2-6)Gal(b1-4)GlcNAc(b1-2)Man(a1-6)Man(b1-4)GlcNAc(b1-4)GlcNAc
# In short: as §1
# [17] = target: Neu5Ac(a2-6)Gal(b1-4)GlcNAc(b1-2)Man(a1-6)[Man(a1-3)]Man(b1-4)GlcNAc(b1-4)GlcNAc
# In short: as §1
# [18] = target: Neu5Ac(a2-6)Gal(b1-4)GlcNAc(b1-3)Gal(b1-4)GlcNAc(b1-3)Gal(b1-4)GlcNAc(b1-2)Man(a1-3)[Neu5Ac(a2-6)Gal(b1-4)GlcNAc(b1-3)Gal(b1-4)GlcNAc(b1-3)Gal(b1-4)GlcNAc(b1-2)Man(a1-6)]GalNAc
# In short: as §1
# [19] = target: Neu5Ac(a2-6)Gal(b1-4)GlcNAc(b1-6)GalNAc
# In short: as §1
# [20] = target: Neu5Ac(a2-6)GlcNAc(b1-4)GlcNAc(b1-4)GlcNAc
# In short: as §1
# Neu5Ac(a2-8)Neu5Ac = target: Neu5Ac(a2-8)Neu5Ac
# In short: as §1
# [21] = target: Neu5Ac(a2-8)Neu5Ac(a2-8)Neu5Ac(a2-3)[GalNAc(b1-4)]Gal(b1-4)Glc
# In short: as §1
binder,measurement,setting,value
Pbx2CASH domain (Cryptococcus neoformans) (protein) GIPGPNRLYRLSGPIIFTAADQEIATYGYPTGSERAVLRVEGRNTATAIQGDCRRCARVSVKNLVVDGNRKKLGRMRDFQLATGLVVLGGNEGQSIQNSWIKNPRGFTAIHIREGDKLQCSGARVEKNEIGPVGEEYDPEKDGDDPEMSPLGRPLADGVSIACRDSFIRDNTFRDNTDAAIVVYCSPGTLIHA,glycan array binding signal (z-score),[1],-0.704
same,glycan array binding signal (z-score),Gal3S(b1-4)Glc6S,0.057
same,glycan array binding signal (z-score),Gal3S6S(b1-4)GlcNAc6S,1.44
same,glycan array binding signal (z-score),Gal6S(b1-4)Glc6S,3.18
same,glycan array binding signal (z-score),GalNAc3S(b1-4)GlcNAc3S,-0.15
same,glycan array binding signal (z-score),[2],2.57
same,glycan array binding signal (z-score),[3],-0.071
same,glycan array binding signal (z-score),GlcNAc(b1-3)Gal,-0.697
same,glycan array binding signal (z-score),GlcNAc(b1-6)GalNAc,-0.438
same,glycan array binding signal (z-score),[4],0.079
same,glycan array binding signal (z-score),Kdn(a2-6)Gal(b1-4)GlcNAc,-0.478
same,glycan array binding signal (z-score),[5],-0.457
same,glycan array binding signal (z-score),[6],3.35
same,glycan array binding signal (z-score),[7],0.011
same,glycan array binding signal (z-score),[8],-0.247
same,glycan array binding signal (z-score),[9],-0.813
same,glycan array binding signal (z-score),[10],-0.803
same,glycan array binding signal (z-score),[11],0.012
same,glycan array binding signal (z-score),[12],0.079
same,glycan array binding signal (z-score),[13],0.909
same,glycan array binding signal (z-score),[14],-0.748
same,glycan array binding signal (z-score),[15],-0.301
same,glycan array binding signal (z-score),[16],1.6
same,glycan array binding signal (z-score),[17],2.48
same,glycan array binding signal (z-score),[18],4.62
same,glycan array binding signal (z-score),[19],1.05
same,glycan array binding signal (z-score),[20],-0.208
same,glycan array binding signal (z-score),Neu5Ac(a2-8)Neu5Ac,-0.046
same,glycan array binding signal (z-score),[21],3.58
